In PubChem BioAssay:
Unmarked numbers belong to inactive results. Some of the results follow. Active and inactive are the calls of the source.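 How the source made its calls, unless noted: active means mean inhibition across triplicate wells above the cutoff set by the earlier primary insulin-degrading enzyme screen (cut at about 16% in these data); inactive means the rest.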

Legend:
[1] = biological target: Oxytocin receptor (Homo sapiens) (UniProt P30559); assay: human OXTR agonists, confirmation, fluorescence, CHO-OTR cells, triplicate (AID 434963;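 active means mean activation above about 20% derived from the earlier single-dose screen, limit read from the data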;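 further: peak over minimum fluorescence ratio per well during a 100 second FLIPR read; 0% = DMSO alone and 100% = oxytocin high control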); settings: Fluo-8 calcium fluorescence, agonist, at 3 µM, active compounds read high
[2] = biological target: Vasopressin V1a receptor (Homo sapiens) (UniProt P37288); assay: V1a receptor agonists, calcium signal, counter-screen for OXTR agonist project, triplicate, fluorescence, CHO-V1R cells (AID 434991;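 active means mean activation over triplicate exceeds the hit threshold set in the earlier primary screen, cut at about 20% in these data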;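 further: peak over basal fluorescence ratio within a 100 second read; 0% = DMSO alone and 100% = 3 nM vasopressin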); settings: Fluo-8 calcium fluorescence, at 3 µM, active compounds read high
[3] = growth loss of phage-infected RecBCD+ E. coli, confirmation, RecBCD inhibitor project, absorbance, E. coli V66, T4 gene 2 phage (AID 651982;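 active means mean inhibition over triplicates exceeding the hit threshold derived in the original primary screen, cut at about 11% in these data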); settings: E. coli V66 + T4 2- phage, growth OD; at 11.9 µM; active compounds read high
[4] = E. coli viability inhibition, counter-screen for RecBCD inhibitor project, absorbance, high throughput (AID 651983; in the data active means inhibition above about 20%;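 further: E. coli strain V66 grown with compound alone and no phage infection; 0% = bacteria with DMSO vehicle only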); settings: absorbance (OD) growth, at 11.9 µM, active compounds read high
[5] = growth loss of phage-infected AddAB-carrying E. coli, confirmation, counter-screen for RecBCD inhibitor project, absorbance, E. coli V3065, T4 phage (AID 651984;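 active means mean inhibition above the solvent-only control wells' mean plus 3 SD, cut at about 22% in these data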;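 further: higher means less bacterial growth from phage killing when AddAB is blocked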); settings: E. coli expressing H. pylori AddAB + T4 phage, OD growth; at 11.9 µM; active compounds read high; gene 2 mutant T4, recBCD-deleted host
[6] = biological target: Insulin-degrading enzyme (Homo sapiens) (UniProt P14735); assay: human IDE inhibitors in live cells, confirmation, fluorescence polarization, HEK cells, FAbetaB substrate (AID 435028); settings: FAbetaB cleavage, at 5.59 µM, active compounds read high;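 further: 0% = DMSO wells and 100% = 60 µM reference IDE inhibitor Ii1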
[7] = cytotoxicity in HEK cells, cytotoxicity control for IDE inhibitor project, cell-based, luminescence (AID 449730; in the data active means inhibition above about 22%;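 further: 0% = vehicle wells and 100% = reference cytotoxic drug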); settings: HEK293 cytotoxicity, ATP luminescence; at 5.59 µM; active compounds read high
[8] = biological target: Photoreceptor-specific nuclear receptor (Homo sapiens) (UniProt Q9Y5X4); assay: NR2E3 agonist confirmation in cells, cell-based, luminescence, CHO-S two-hybrid (AID 624378;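 active means average inhibition above a cutoff equal to the mean inhibition of all tested compounds plus one SD, cut at about 70% in these data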;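 further: 0% = DMSO in NR2E3 cells and 100% = DMSO in cells lacking NR2E3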); settings: CHO-S mammalian two-hybrid NR2E3-NCOR, luciferase luminescence; at 3.98 µM; active compounds read high
[9] = GAL4-VP16 reporter modulators, confirmation, counter-screen for NR2E3 agonist project, cell-based, luminescence, CHO-S, high throughput (AID 624379;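 active means mean inhibition above a cutoff equal to the average over all tested compounds plus one standard deviation, cut at about 70% in these data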;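 further: 0% = DMSO with VP16-transfected cells and 100% = DMSO with cells lacking VP16; higher means less reporter light so more repression of VP16 activity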); settings: CHO-S GAL4-VP16 luciferase reporter, at 3.98 µM, active compounds read high
[10] = tested on: transactivating tegument protein VP16 (Human herpesvirus 1); assay: VP16 transactivation reporter inhibitors, counter-screen for SRC2 inhibitor project, cell-based, luminescence, single concentration (AID 652007; in the data active means inhibition above about 36%); settings: cell-based VP16 transactivation luciferase reporter, at 8.9 µM, active compounds read high
[11] = biological target: Nuclear receptor coactivator 2 (Homo sapiens) (UniProt Q15596); assay: SRC2 coactivator transcriptional activity inhibitors, confirmation, cell-based, luminescence, HEK293, triplicate (AID 652008;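 active means mean inhibition above 46.5%, the solvent-only control mean plus 3 SD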;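 further: 0% = DMSO-treated cells and 100% = Gossypol at 36 µM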); settings: HEK293 GAL4-SRC2 luciferase reporter, at 8.9 µM, active compounds read high
[12] = biological target: (Lyso)-N-acylphosphatidylethanolamine lipase (Mus musculus) (UniProt Q8VD66); assay: ABHD4 inhibitors, retest, confirmation, biochemical, fluorescence polarization, mouse (AID 720658;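 active means mean inhibition across replicates above the hit cutoff set in the primary screen, cut at about 30% in these data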;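 further: 0% = wild-type ABHD4 with DMSO and 100% = catalytically dead S159A mutant with DMSO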); settings: purified mABHD4, FP-Rh probe fluorescence polarization; at 8.92 µM; active compounds read high
[13] = biological target: Platelet-activating factor acetylhydrolase (Homo sapiens) (UniProt Q13093); assay: pPAFAH (PLA2G7) enzyme inhibitors, confirmation, biochemical, fluorescence polarization, human (AID 463230;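 active means mean inhibition of the triplicate above the hit cutoff set for the earlier primary screen, cut at about 25% in these data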;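 further: 0% = enzyme with DMSO and 100% = wells lacking pPAFAH enzyme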); settings: recombinant pPAFAH, FP-Rh probe fluorescence polarization; at 3.39 µM; active compounds read high
[14] = biological target: Protein-arginine deiminase type-4 (Homo sapiens) (UniProt Q9UM07); assay: human PAD4 inhibitors, confirmation, biochemical, fluorescence polarization (AID 488796;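 active means mean inhibition across replicates above the hit cutoff set by the earlier primary screen, cut at about 15% in these data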;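 further: inhibitors block active-site labeling by the probe so polarization falls; 0% = PAD4 with probe and DMSO and 100% = probe without PAD4 enzyme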); settings: recombinant PAD4, RCA probe fluorescence polarization; at 6.36 µM; active compounds read high
[15] = biological target: Nuclear receptor coactivator 3 (Homo sapiens) (UniProt Q9Y6Q9); assay: SRC3 coactivator transcriptional activity inhibitors, confirmation, cell-based, luminescence, quadruplicate (AID 588792;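 active means mean inhibition over 43.08%, the solvent-only control mean plus 3 SD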;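 further: 0% = DMSO treated cells and 100% = gossypol at 36 µM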); settings: HEK293 GAL4-SRC3 luciferase reporter, at 3.6 µM, active compounds read high
[16] = tested on: transactivating tegument protein VP16 (Human herpesvirus 1), Gal4-VP16 luciferase reporter; assay: VP16 transactivation inhibitors, counter-screen for SRC3 inhibitor project, cell-based, luminescence, high throughput (AID 588794; in the data active means inhibition above about 30%); settings: mammalian cells, VP16-driven luciferase reporter luminescence; at 3.6 µM; active compounds read high
[17] = Gal4-VP16 luciferase reporter inhibitors, counter-screen for COUP-TFII antagonist project, cell-based, luminescence, HEK293 (AID 687007; in the data active means inhibition above about 13%); settings: at 8.5 µM, active compounds read high
[18] = biological target: COUP transcription factor 2 (Homo sapiens) (UniProt P24468); assay: NR2F2 transcriptional activity inhibitors, confirmation, cell-based, luciferase reporter, HEK293, triplicate (AID 687008;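 active means mean inhibition over three repeats above a set limit taken from the earlier primary screen, cut at about 38% in these data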;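 further: 100% = cells given the luciferase reporter alone without the COUP-TF2 vector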); settings: HEK293 NGFI-A luciferase reporter, luminescence; at 8.5 µM; active compounds read high
[19] = biological target: Toll-like receptor 9 (Homo sapiens) (UniProt Q9NR96); assay: TLR9-MyD88 association inhibitors, retest, confirmation, cell-based, CHO, BLA complementation, fluorescence, triplicate (AID 540250;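 active means mean inhibition across three repeats above about 21% taken from the earlier screen, limit read from the data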;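 further: blue over green emission ratio reports constitutive TLR9 MyD88 association via BLA complementation; 0% = DMSO vehicle wells and 100% = clavulanate BLA inhibitor wells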); settings: CCF4 FRET ratio, at 4.98 µM, active compounds read high
[20] = beta-lactamase reporter inhibitors in CHO cells, artefact control for TLR9-MyD88 binding inhibitor project, cell-based, fluorescence (AID 540251;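 active means mean inhibition above a 50% cutoff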;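 further: counterscreen of TLR9-MyD88 hits on CMV-driven BLA in CHO-K1 cells; 0% = DMSO alone and 100% = clavulanate blocking BLA; higher means less blue over green ratio so more BLA blockade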); settings: CHO-BLA cells, CCF4 FRET ratio, at 4.98 µM, active compounds read high
[21] = CHO cell viability loss – luminescence, single concentration, cytotoxicity control for TLR9-MyD88 binding inhibitor project (AID 588336; in the data active means inhibition above about 11%); settings: TLR9-MyD88 CHO cells cytotoxicity, at 4.98 µM, active compounds read high
[22] = biological target: Receptor-interacting serine/threonine-protein kinase 2 (Homo sapiens) (UniProt O43353); assay: NOD2-RIPK2 binding disruptors, retest, confirmation, fluorescence, CHO cells, BLA complementation, triplicate (AID 624370;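 active means mean inhibition across replicates above a set limit taken from the earlier primary screen, cut at about 21% in these data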;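 further: 0% = DMSO-only wells and the high end = clavulanate BLA-blocked wells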); settings: CCF4 FRET, at 4.98 µM, active compounds read high
[23] = beta-lactamase reporter inhibitors in CHO cells, confirmation, artefact control for NOD2-RIPK2 interaction inhibitor project, cell-based, CHO-K1 CMV-bla, CCF4 FRET, fluorescence (AID 624371;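 active means mean inhibition above the low-control mean inhibition plus three low-control SD, cut at about 11% in these data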;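 further: 0% = DMSO only wells and 100% = clavulanate high control wells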); settings: CCF4 FRET ratio, counterscreen, at 4.98 µM, active compounds read high

Oxytocin receptor (Homo sapiens), sequence (P30559 whole entry, looked up): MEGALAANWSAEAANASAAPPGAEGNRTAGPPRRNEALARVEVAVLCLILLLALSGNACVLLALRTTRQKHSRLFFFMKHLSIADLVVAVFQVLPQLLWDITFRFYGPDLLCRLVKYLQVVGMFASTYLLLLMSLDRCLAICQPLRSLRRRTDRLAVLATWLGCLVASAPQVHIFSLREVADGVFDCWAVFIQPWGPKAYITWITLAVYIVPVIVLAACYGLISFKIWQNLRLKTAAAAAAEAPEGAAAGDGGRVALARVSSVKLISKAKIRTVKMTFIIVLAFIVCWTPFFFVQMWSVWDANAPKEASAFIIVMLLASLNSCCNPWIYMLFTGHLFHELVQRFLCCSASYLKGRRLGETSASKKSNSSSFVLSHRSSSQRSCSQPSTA
Insulin-degrading enzyme (Homo sapiens), sequence (P14735 whole entry, looked up): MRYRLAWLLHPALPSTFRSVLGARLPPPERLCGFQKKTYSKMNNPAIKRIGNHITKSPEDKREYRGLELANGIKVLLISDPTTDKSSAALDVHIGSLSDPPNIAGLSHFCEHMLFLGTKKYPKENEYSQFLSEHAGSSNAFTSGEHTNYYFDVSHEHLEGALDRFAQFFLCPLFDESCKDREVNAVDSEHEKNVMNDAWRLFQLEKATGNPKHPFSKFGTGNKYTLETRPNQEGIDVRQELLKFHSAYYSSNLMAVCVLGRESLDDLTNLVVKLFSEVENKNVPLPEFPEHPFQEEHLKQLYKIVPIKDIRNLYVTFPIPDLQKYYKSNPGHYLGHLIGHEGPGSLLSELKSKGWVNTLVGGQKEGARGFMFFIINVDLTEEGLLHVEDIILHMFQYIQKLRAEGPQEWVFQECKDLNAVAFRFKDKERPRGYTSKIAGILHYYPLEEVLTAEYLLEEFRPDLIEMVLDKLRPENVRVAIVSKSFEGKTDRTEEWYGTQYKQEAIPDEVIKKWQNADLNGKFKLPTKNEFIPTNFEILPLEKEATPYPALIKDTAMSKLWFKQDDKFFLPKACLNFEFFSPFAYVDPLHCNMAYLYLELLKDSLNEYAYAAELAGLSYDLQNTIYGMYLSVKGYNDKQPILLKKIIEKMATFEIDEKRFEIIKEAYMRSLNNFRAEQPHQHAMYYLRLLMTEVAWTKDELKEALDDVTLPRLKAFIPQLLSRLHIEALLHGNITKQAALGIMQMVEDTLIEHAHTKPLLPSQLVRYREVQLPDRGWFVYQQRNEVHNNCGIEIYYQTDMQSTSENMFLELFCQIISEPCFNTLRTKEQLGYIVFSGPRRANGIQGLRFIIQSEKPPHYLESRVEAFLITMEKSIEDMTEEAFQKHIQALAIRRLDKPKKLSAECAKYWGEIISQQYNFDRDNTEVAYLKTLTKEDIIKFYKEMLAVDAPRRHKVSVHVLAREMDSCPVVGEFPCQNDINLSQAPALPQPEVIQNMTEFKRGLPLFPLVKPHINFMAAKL
Vasopressin V1a receptor (Homo sapiens), sequence (P37288 whole entry, looked up): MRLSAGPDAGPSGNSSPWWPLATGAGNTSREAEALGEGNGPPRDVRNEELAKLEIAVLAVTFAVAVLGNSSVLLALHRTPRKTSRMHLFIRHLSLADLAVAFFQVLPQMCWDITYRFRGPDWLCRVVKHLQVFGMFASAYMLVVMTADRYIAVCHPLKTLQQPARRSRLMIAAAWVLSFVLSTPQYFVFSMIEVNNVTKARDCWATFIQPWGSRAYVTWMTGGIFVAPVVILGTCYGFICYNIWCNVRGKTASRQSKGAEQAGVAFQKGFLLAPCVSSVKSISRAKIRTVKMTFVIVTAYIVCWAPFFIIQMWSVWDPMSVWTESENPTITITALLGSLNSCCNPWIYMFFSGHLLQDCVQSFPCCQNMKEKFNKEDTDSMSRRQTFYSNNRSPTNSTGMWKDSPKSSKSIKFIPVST
Platelet-activating factor acetylhydrolase (Homo sapiens), sequence (Q13093 whole entry, looked up): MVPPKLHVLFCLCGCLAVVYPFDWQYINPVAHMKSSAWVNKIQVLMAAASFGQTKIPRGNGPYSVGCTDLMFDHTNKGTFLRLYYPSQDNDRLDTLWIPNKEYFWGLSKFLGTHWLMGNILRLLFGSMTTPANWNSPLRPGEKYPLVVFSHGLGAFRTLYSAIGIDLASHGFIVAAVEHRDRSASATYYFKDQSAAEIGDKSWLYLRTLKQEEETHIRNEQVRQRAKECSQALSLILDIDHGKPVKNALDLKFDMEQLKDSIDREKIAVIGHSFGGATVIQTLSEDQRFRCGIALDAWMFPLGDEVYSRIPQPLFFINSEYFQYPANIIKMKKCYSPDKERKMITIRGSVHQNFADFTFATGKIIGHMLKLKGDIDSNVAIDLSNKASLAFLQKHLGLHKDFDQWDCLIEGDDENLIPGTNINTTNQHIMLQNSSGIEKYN
Nuclear receptor coactivator 2 (Homo sapiens), sequence (Q15596 whole entry, looked up, the tested form may be a part): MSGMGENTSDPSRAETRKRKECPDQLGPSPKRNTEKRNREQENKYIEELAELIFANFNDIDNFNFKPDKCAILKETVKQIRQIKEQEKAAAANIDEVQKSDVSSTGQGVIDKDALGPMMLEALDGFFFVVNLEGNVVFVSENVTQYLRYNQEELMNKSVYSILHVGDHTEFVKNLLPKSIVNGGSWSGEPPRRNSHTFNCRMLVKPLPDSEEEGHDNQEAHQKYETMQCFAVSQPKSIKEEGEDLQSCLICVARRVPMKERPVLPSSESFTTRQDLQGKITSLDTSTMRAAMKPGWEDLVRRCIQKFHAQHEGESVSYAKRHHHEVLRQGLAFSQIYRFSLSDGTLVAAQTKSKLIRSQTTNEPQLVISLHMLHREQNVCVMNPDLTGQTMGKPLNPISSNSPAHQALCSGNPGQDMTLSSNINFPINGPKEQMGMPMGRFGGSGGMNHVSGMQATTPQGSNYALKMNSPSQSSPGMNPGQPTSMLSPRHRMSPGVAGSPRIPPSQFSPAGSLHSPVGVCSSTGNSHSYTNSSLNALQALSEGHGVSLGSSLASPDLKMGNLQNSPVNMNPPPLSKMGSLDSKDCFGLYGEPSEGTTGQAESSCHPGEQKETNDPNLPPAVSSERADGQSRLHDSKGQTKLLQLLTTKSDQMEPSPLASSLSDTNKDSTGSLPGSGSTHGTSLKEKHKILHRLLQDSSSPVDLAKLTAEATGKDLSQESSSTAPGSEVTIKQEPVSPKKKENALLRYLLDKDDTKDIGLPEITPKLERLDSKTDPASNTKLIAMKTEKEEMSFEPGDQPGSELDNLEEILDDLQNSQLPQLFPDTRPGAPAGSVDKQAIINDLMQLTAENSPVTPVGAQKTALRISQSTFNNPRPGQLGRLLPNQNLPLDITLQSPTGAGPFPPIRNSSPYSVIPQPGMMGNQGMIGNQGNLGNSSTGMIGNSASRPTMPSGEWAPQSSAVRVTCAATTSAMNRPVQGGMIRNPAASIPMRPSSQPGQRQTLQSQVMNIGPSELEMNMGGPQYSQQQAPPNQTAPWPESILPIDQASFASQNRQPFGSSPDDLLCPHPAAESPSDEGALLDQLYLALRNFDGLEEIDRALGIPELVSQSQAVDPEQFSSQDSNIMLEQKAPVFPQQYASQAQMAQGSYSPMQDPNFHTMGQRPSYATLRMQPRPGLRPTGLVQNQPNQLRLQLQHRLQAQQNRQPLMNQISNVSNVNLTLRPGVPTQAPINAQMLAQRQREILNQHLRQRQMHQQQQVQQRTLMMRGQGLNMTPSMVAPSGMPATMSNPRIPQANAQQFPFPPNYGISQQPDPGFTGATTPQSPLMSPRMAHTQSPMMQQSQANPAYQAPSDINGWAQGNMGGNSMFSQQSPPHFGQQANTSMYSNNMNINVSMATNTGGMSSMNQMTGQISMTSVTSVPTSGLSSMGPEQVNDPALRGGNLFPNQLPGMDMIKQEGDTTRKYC
Receptor-interacting serine/threonine-protein kinase 2 (Homo sapiens), sequence (O43353 whole entry, looked up): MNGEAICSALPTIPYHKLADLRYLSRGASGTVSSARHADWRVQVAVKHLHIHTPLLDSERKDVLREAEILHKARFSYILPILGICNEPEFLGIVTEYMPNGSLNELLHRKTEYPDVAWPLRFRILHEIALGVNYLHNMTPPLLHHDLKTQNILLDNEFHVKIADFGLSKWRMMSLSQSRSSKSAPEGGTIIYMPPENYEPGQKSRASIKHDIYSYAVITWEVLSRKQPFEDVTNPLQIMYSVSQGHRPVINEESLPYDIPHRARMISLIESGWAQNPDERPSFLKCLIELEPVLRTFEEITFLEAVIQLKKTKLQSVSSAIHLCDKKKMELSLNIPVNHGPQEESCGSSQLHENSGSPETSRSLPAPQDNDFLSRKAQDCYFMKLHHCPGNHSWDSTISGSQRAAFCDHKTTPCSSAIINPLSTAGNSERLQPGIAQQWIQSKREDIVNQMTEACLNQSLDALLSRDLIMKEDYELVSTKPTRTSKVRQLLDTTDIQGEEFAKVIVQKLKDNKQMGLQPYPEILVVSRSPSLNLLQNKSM
COUP transcription factor 2 (Homo sapiens), sequence (P24468 whole entry, looked up): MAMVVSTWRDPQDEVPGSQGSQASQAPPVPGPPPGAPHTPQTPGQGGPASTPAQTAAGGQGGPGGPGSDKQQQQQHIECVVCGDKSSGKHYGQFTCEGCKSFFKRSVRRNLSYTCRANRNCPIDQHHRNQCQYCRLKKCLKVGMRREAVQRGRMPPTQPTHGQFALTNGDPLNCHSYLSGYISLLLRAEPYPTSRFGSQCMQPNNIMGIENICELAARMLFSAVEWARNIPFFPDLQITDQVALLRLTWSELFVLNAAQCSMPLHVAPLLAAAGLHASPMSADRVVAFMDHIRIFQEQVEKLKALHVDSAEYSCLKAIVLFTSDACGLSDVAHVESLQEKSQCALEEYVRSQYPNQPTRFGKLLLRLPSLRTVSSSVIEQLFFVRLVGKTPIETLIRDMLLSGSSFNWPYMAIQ
(Lyso)-N-acylphosphatidylethanolamine lipase (Mus musculus), sequence (Q8VD66 whole entry, looked up): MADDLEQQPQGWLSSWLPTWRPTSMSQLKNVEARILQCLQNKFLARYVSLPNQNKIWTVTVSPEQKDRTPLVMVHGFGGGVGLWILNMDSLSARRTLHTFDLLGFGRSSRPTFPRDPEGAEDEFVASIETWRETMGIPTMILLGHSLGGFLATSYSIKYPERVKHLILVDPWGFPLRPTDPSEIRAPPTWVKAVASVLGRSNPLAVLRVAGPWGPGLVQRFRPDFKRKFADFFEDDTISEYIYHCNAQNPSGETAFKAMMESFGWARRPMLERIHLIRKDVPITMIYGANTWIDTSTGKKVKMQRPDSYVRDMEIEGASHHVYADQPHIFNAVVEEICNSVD

CCOc1ccc(Cn2nnc(C(=O)Nc3ccc(OC)cc3OC)c2N)cc1
activation [1]: 16.4% | activation [2]: 14.5% | inhibition [3]: -0.29% | inhibition [4]: -0.35% | inhibition [5]: -1.47%

CCOC(=O)CC1C(=O)NCCN1c1nc2c(C)cccn2c(=O)c1/C=C1\SC(=S)N(C(C)CC)C1=O (stereo unspecified)
inhibition [6]: 27.1% (active) | inhibition [7]: 41.5% (active)

CN(C)S(=O)(=O)c1ccc(Oc2ccc(S(=O)(=O)N(C)C)cc2)cc1
activation [1]: 11.7% | activation [2]: 11.1% | inhibition [8]: 71.8% (active) | inhibition [9]: 31.9%

CC(=O)c1cc(NC(=O)c2ccccc2)c(=O)oc1/C=C/N(C)C
inhibition [6]: 31% (active) | inhibition [7]: 5.05%

CCc1ccc(-c2nn(-c3ccccc3)cc2CSC(=N)N)cc1
activation [1]: 11% | activation [2]: 7.29% | inhibition [10]: -13.8% | inhibition [11]: -7.64% | inhibition [12]: 43.6% (active)

Cc1c(C(=O)Nc2cccc(-c3nnc4n3CCCCC4)c2)oc2ccccc12
inhibition [6]: 5.89% | inhibition [7]: 21.4%

Cc1ccc2c(c1)c1ncnc(N3CCc4ccccc4C3)c1n2C
inhibition [6]: 14% | inhibition [7]: 7.19%

COc1ccc(/C=C/C(=O)c2cc(Br)ccc(=O)c2O)cc1
inhibition [13]: 20.5%

OC(CNCC1CCCO1)Cn1c2ccc(Br)cc2c2cc(Br)ccc21 (stereo unspecified)
inhibition [13]: 37.2% (active)

Cc1ccccc1-n1c(SCC(=O)Nc2cccc3ccccc23)nc(O)cc1=O
inhibition [13]: 4.9%

COc1ccc(C(=O)Nc2nc(-c3ccc(S(=O)(=O)N4CCOCC4)cc3)cs2)cc1
inhibition [6]: 3.32% | inhibition [7]: 68.2% (active) | inhibition [14]: 18.9% (active) | inhibition [15]: -12.4% | inhibition [16]: -5.9% | inhibition [10]: 16.2% | inhibition [11]: 21.5% | inhibition [17]: -11.1% | inhibition [18]: 40.2% (active)

COc1cc(/C=C(\C#N)c2nc3c(s2)CC(C)CC3)ccc1O (stereo unspecified)
inhibition [6]: 161% (active) | inhibition [7]: 11.3% | inhibition [19]: 7.82% | inhibition [20]: 17% | inhibition [21]: 0.65% | inhibition [22]: 29.5% (active) | inhibition [23]: 39.6% (active)
